Results filed as inconclusive are left out. Activity calls are given as the source filed them. The calls were made as follows: active = hit-call score of the fitted dose curve at least 0.9, where 1 is the maximum; inconclusive = response in the unintended direction; inactive = score below 0.9.
Molecular target: human Phosphatase and Tensin Homolog (PTEN), PTEN (gene 5728) (UniProt P60484)
Assay: NVS_ENZ_hPTEN: NovaScreen (NVS) Enzymatic Assay for human Phosphatase and Tensin Homolog (PTEN) (AID 2283203)
Description: NVS_ENZ_hPTEN is a biochemical, single-readout assay that uses extracted gene-proteins in a cell-free assay. Measurements were taken 1 hour after chemical dosing in a 384-well plate.NVS_ENZ_hPTEN is one of one assay component(s) measured or calculated from the NVS_ENZ_hPTEN assay. It is designed to make measurements of enzyme activity, a form of enzyme reporter, as detected with fluorescence intensity signals by Fluorescence and electrophoretic mobility shift technology.Data from the assay component NVS_ENZ_hPTEN was analyzed into 1 assay endpoint. This assay endpoint, NVS_ENZ_hPTEN, was analyzed in the positive analysis fitting direction relative to DMSO as the negative control and baseline of activity. Using a type of enzyme reporter, loss-of-signal activity can be used to understand changes in the enzymatic activity as they relate to the gene PTEN. Furthermore, this assay endpoint can be referred to as a primary readout, because this assay has produced multiple assay endpoints where this one serves a enzymatic activity function. To generalize the intended target to other relatable targets, this assay endpoint is annotated to the phosphatase intended target family, where the subfamily is dual-specific phosphatase.
Binding assays used specific radioligands (tritiated, iodinated) with non-radioactive competitive displacement ligands in agonist or antagonist protocols (as indicated) and various reference compounds and inhibitors to titrate specific binding to receptors and transporters. Most enzyme assays (CYPs, kinases, phosphatases, proteases, HDACs) used recombinant protein and specific substrates (fluorescence mostly, some colorimetric and radioactive) and inhibitors, followed by a biochemical separation of substrate and product. All assays for the biochemical HTS were initially run in duplicate at a single concentration (10 uM for CYP450 assays and 25 uM for all others). […] Each assay was run with positive and negative controls, and concurrent controls on every plate. The follow-up (secondary) screen tested active chemical-pairs in concentration series, as well as a few additional assays not tested in the primary screen, some selected negative inactives, and several cases re-run in the concentration series for confirmatory purposes.

Chain of human Phosphatase and Tensin Homolog (PTEN), PTEN (gene 5728) (P60484 whole entry, looked up): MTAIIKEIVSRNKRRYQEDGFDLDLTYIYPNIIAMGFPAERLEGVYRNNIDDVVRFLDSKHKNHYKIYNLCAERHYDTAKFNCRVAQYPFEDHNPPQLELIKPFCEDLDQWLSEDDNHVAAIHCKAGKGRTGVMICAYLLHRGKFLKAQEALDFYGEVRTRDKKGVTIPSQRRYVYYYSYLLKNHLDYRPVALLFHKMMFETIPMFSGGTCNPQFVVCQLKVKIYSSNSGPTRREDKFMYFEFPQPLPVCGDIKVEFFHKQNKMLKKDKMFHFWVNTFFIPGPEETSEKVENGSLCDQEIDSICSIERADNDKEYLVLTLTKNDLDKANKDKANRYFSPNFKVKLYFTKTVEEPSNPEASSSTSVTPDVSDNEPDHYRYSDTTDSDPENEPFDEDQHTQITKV

Compound	AC50	outcome
Cn1[nH]nnc1=S	1.08 µM (active)	–
Clc1ccc(Oc2ccccc2)cc1	–	inactive
Nc1ccc([N+](=O)[O-])cc1Cl	2.67 µM (active)	–
Cc1ccc(C(=O)Cl)cc1	–	inactive
ClC(Cl)=C(c1ccc(Cl)cc1)c1ccccc1Cl	–	inactive
CC(Cl)CN(C)C (stereo not given)	–	inactive
O=c1ssc(Cl)c1Cl	–	inactive
CCOP(=S)(OCC)SCSc1ccc(Cl)cc1	–	inactive
CC(C)(C)OOC(C)(C)C	–	inactive
O=[N+]([O-])c1cc(Cl)ccc1Cl	–	inactive
